NPC1 promoter act = qHTS Assay for NPC1 Promoter Activators | Potency, µM (series often up to 9.22 µM), without a hit: top-dose activation, hits mostly activators | actives 2.4% (n = 320,000) | AID 485313, 2010 | Huh7 NPC1 promoter luciferase reporter, 24 h; note: % of control where 0% means no effect; nearly all actives have a fitted effect of over 60% in size
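Cells: Huh7 expressing luciferase under the NPC1 promoter, 1500/well. Seeded 2 h, compound added, incubated 24 h at 37 °C. Luciferase reagent, 10 min ambient, then luminescence.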
KinaseGlo FLuc = Counterscreen for Luciferase (Kinase-Glo TM) Inhibition; actives 0.28% (n = 200,000); Potency, µM (series often up to 38.3 µM), without a hit: at the top dose activity change, negative = inhibition, actives largely listed as inhibitors; Kinase-Glo luciferase, ATP luminescence, 8 min; Luciferin 4-monooxygenase (Photuris pensylvanica), Q27757; note: % is set by controls: 0 for no effect and ±100 for the full control effect; nearly all actives have a fitted effect of over 60% in size
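Recombinant Kinase-Glo luciferase, 10 uM ATP (linear range), luciferin; imidazole pH 7.2 / KCl / MgCl2 / Tween / BSA buffer; 8 min RT; luminescence.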
Rab9 prom act = qHTS Assay for Rab9 Promoter Activators; Huh7 Rab9 promoter-luciferase reporter, luminescence, 24 h; Potency, µM (top dose mostly 9.22 µM), for the others: top-dose activation, negative = inhibition, usual class: activators; actives 2.8% (n = 320,000); note: % of control where 0% means no effect; nearly all actives have a fitted effect of over 60% in size
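Huh7 reporter line, Rab9 promoter upstream of luciferase. Compound exposure 24 h at 37 °C in reduced-serum medium with 10% FBS. Read-out: luminescence.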
SMN2 splice up = qHTS Assay for Enhancers of SMN2 Splice Variant Expression | HEK293 SMN2-luciferase splicing reporter, luminescence, 30-36 h | Potency, µM (titrated, usually from 46.1 µM), for inactives: top-dose activity change, positive = activation, usual class: activators | actives 2.8% (n = 210,000) | AID 1458, 2008; note: % of control where 0% means no effect; nearly all actives have a fitted effect of over 55% in size
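HEK293 cells carry an SMN2 […]–luciferase reporter in which exon 7 inclusion puts luciferase in frame. Cells were plated 10-12 h before compound addition, then incubated 30-36 h at 37C. ONE-Glo luminescence was read; sodium butyrate at 4.5 mM final served as control.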
ELG1 genotox = qHTS screen for small molecules that induce genotoxicity in human embryonic kidney (HEK293T) cells expressing luciferase-tagged ELG1. HEK293T ELG1-luciferase reporter, luminescence, 16 h. AID 504466, 2011. Potency, µM (doses to about 46 µM), inactives show at the highest dose activity change, positive = activation, hits mostly activators. actives 1.3% (n = 330,000); note: % of control where 0% means no effect; nearly all actives have a fitted effect of over 60% in size
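ELG1-luciferase HEK293T cells, 2,000/well; compound pinned in; 16 hr, 37 °C, 5% CO2; ONE-Glo, 30 min RT; luminescence on CCD imager.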
FLuc counter = qHTS profiling assay for firefly luciferase inhibitor/activator using purifed enzyme and Km concentrations of substrates (counterscreen for miR-21 project); AID 588342, 2011; purified FLuc, Km substrates, luminescence inhibition; actives 6.9% (n = 360,000); Potency, µM (highest dose often 57.5 µM), for the others: top-dose activity change, negative = inhibition, usual class: inhibitors;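 note: plate controls were vehicle for no effect and reference inhibitor for full effect; nearly all actives have a fitted effect of over 55% in size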
Target sequence (P08659 whole entry, looked up): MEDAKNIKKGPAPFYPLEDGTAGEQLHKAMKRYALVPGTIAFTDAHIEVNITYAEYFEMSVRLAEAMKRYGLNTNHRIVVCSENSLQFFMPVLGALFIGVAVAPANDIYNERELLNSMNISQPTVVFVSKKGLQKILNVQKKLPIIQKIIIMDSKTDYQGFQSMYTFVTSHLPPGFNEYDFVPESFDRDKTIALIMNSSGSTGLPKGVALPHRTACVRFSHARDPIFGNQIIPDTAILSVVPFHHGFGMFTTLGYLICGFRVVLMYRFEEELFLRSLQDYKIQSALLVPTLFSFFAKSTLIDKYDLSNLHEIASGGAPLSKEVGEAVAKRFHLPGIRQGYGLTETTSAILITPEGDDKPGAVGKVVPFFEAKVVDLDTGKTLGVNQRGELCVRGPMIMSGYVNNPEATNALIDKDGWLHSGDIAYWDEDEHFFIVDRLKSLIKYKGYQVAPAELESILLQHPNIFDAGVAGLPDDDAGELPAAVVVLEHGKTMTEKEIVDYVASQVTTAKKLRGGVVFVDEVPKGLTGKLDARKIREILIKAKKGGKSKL
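Purified P. pyralis luciferase, 10 nM final, with Km-level 10 uM D-luciferin and 10 uM ATP in 50 mM Tris acetate pH 7.5, 10 mM Mg acetate, 0.01% Tween-20, 0.05% BSA; 6-point qHTS titration about 60 µM downward; luminescence read.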
Starred values were filed as active, the others as inactive; u = inconclusive; x = no result given; [ ] = dose if it differs, or a comment. Hits are enriched below; roughly 7.3% of the tested compounds scored in any of these assays. Calls come from the whole dose curve; as a rule, active = well fitted curve in the direction sought with a large enough effect; inconclusive = small, poorly fitted or top-dose-only effect, or another doubt; inactive = no such curve, though single readings can be large; an effect the other way counts as inactive or inconclusive. Potency is the fitted concentration of half-maximal effect.

SMILES	NPC1 promoter act	KinaseGlo FLuc	Rab9 prom act	SMN2 splice up	ELG1 genotox	FLuc counter
O=C(Cn1ccn(-c2ccc(F)c(F)c2)c(=O)c1=O)c1ccc(F)cc1	x	x	x	x	x	-6%
Cn1cccc1CNC(=O)Nc1ccc(Cl)c(Cl)c1	4µM*	-10%	3.2µM*	u	u	8.5µM*
c1ccc(B2OC[C@@H]3OB(c4ccccc4)O[C@H]([C@@H]4COB(c5ccccc5)O4)[C@@H]3O2)cc1	x	-6%[7.66 µM]	x	4%[9.22 µM]	x	x
CCc1ccc(-c2nc(CS(=O)CC(=O)NCCc3ccc(Cl)cc3)c(C)o2)cc1 (stereo unspecified)	x	x	x	x	x	-17%
O=C(Nc1nc2c(ccc3ccccc32)s1)c1ccco1	u	-1%	u	24%	6%	13µM*
O=C(C[n+]1cc(-c2ccc(F)cc2)n2c1CCC2)c1cccs1	3.2µM*	x	2.5µM*	x	u	2.4µM*
c1ccc2c(c1)CCc1c(-c3ccncc3)n[nH]c1-2	u	x	18%	x	u	u
COc1ccc(/C=N/NC(=O)c2cccc(NC(=O)c3ccccc3Cl)c2)c(OC)c1	10%	1%	2%	-28%	14%	4.3µM*
CCCNC(=O)c1ccc2c(c1)nc1n2CCCCC1	x	x	x	x	x	17µM*
O=C(Nc1cnc2ccccn2c1=O)c1ccc(F)cc1	2.5µM*	-9%	3.2µM*	11µM*	19%	17µM*
N#Cc1c(C(F)(F)F)cc(-c2cccs2)nc1SCC(=O)Nc1cccc(C(F)(F)F)c1	x	x	x	8%	x	2%
COc1cc(/C=N/NC(=O)c2csc3c2CCCC3)cc(OC)c1O	7%	-5%	0%	8%	-1%	-19%
N#C/C(=C/c1ccc(N2CCCCC2)o1)C(=O)Nc1ccc(Cl)cc1	2µM*	-1%	2.2µM*	3.2µM*	2.3µM*	0.6µM*
Cc1ccc(-n2cc(C(=O)c3ccccc3O)cn2)cc1	0.56µM*	u	u	-42%	u	0.3µM*
CN(Cc1ccon1)C(=O)c1ccc2nc(Cc3cccc(Cl)c3)oc2c1	6%	x	-8%	x	0%	4%
O=C(Nc1cccc(NC(=O)c2cccs2)c1)c1cccnc1	-1%	-2%	-1%	3%	-7%	u
O=C(Nc1ccc2cccnc2c1)c1ccc(Br)cc1	16%	x	7%	x	10%	19µM*
O=C(/C=C/c1ccccc1)Nc1ccc(Br)cn1	3%	1%	1.4µM*	11µM*	u	u
COc1ccc(S(=O)(=O)c2cn(Cc3ccccc3)c3cc(N4CCCC4)c(F)cc3c2=O)cc1	x	x	x	x	x	3%
COc1cccc(OC)c1C(=O)Nc1sc2c(c1C#N)CCC2	12%	x	13%	x	-4%	-5%
CCNC(=O)NC(=O)CSc1nnc(-c2c[nH]c3ccccc23)o1	-2%	x	3%	x	-3%	-8%
O=C(CSc1nc(=O)[nH]c2c1CCC2)NCc1ccc(F)cc1	x	x	x	x	x	3%
Cn1c(=O)n(C)c2cc(NC(=O)c3ccccc3NS(C)(=O)=O)ccc21	6%	x	6%	x	14%	27µM*
CCOC(=O)c1cnc(Nc2nc3ccccc3o2)nc1CN1CCN(C)CC1	29%	-3%	2%	13µM*	u	-2%
CN(C)c1ccc(NC(=O)c2cccc(N3C(=O)C4C5C=CC(C5)C4C3=O)c2)cc1 (stereo unspecified)	1.8µM*	5%	3.2µM*	-22%	u	11µM*
SMILES	NPC1 promoter act	KinaseGlo FLuc	Rab9 prom act	SMN2 splice up	ELG1 genotox	FLuc counter
CC(C)COc1ccc(C(=O)N2CCCCC2CCN2CCOCC2)cc1 (stereo unspecified)	x	x	x	-9%	x	1%
Cc1ccc(C(=O)c2cn(Cc3ccccc3F)c3cc4c(cc3c2=O)OCO4)cc1	x	x	x	4%	x	-2%
COc1ccc2c(c1)c1c(c(=O)n(Cc3ccccc3)c(=O)n1Cc1cc(C)ccc1C)n2C	x	x	x	x	x	0%
O=C(CC1C(=O)N(c2ccccc2)C(=O)N1Cc1ccc(F)cc1)Nc1cccc(F)c1 (stereo unspecified)	x	x	x	x	x	-8%
CCOC(=O)C1(Cc2cccc(OC)c2)CCCN(C(=O)c2ccccc2C)C1 (stereo unspecified)	u	x	u	x	11%	27µM*
COc1ccc(-c2csc(-c3cc4ccccc4oc3=N)n2)cc1	1%	2%	0%	5%	0%	5.4µM*
CCOC(=O)C1CCN(c2ccc(Cl)nn2)CC1	-2%	-3%	0%	-47%	6%	-4%
COc1ccccc1C(=O)NNC(=O)c1cccc([N+](=O)[O-])c1	11%	3%	u	u	u	19µM*
CC(C)N1C(=O)S/C(=C\c2ccc(-c3ccc(Cl)c(C(=O)O)c3)o2)C1=O	0.5µM*	x	0.4µM*	x	1.2µM*	3µM*
COC(=O)c1ccc(NC(=O)CC2C(=O)N(c3ccc(C)cc3)C(=O)N2Cc2ccc(OC)cc2)cc1 (stereo unspecified)	x	x	x	x	x	-12%
COC(=O)Nc1nnc(-c2ccccc2OC)s1	3.5µM*	x	2.2µM*	x	u	11µM*
O=C(Nc1ccc(Cl)cc1)c1ccc2ncsc2c1	2.8µM*	x	3.5µM*	x	u	12µM*
O=S(=O)(CCSc1nc2ccccc2o1)c1nc2ccccc2s1	-1%	0%	-8%	18µM*	-2%	0%
COc1ccc(/C=C\C(=O)Nc2ccccc2C(=O)O)cc1OC	x	4%	x	x	x	x
CC(C)CN1C(=O)c2ccc(C(=O)Nc3ccccc3C(=O)O)cc2C1=O	2.5µM*	x	4.5µM*	x	u	3µM*
CC(=O)c1ccc(N/C=C/C(=O)c2ccc(Br)cc2)cc1	2.8µM*	x	4µM*	x	6.5µM*	-5%
Cc1c(C(=O)Nc2ccccn2)oc2c(Cl)cccc12	5%	x	13%	x	5.2µM*	u
O=C(CN1C(=O)c2ccccc2S1(=O)=O)NC1CCCCCC1	13%	-1%	27%	16%	2%	u
CCC(=O)OCC(=O)[C@@]1(OC(=O)CC)[C@@H](C)C[C@@H]2[C@H]3CCC4=CC(=O)C=C[C@]4(C)[C@@]3(F)[C@@H](O)C[C@@]21C	x	2%[39.9 µM]	x	x	x	x
c1ccc(-c2noc(-c3cccc4ccccc34)n2)cc1	26%	1%	14%	11µM*	u	6µM*
CCN1CCC2(CCN(C(=O)c3cc(COc4cc(C)ccc4C)on3)C2)C1 (stereo unspecified)	-7%	x	-2%	x	0%	0%
COc1cccc(C2=NN(C(=O)c3ccco3)C(c3ccco3)C2)c1 (stereo unspecified)	18%	x	10%	x	10%	11µM*
O=C(Nc1ccc(Cc2ccc(NC(=O)N3CCOCC3)cc2)cc1)N1CCOCC1	-1%	-4%	-2%	0%	15%	u
